# Laboratory results taken from PubChem BioAssay AID624296 (National Center for Advancing Translational Sciences (NCATS), 2012).
# Values joined by “and” are separate entries in the source; they are usually repeats but may differ in a detail not shown here. Identical values can stand only once. In all, about 350,000 compounds went through this assay and about 9,900 (2.8%) were called active. Roughly 15% stayed inconclusive and do not appear here. Calls follow the shape of the dose curve; as a rule, active = well fitted activation curve with a large enough effect; inconclusive = small, poorly fitted or top-dose-only effect; inactive = no such curve, though single readings can be large or run the other way. The full list was thinned out, with actives kept by preference. Some compounds were tested as several samples or in several runs, with calls that do not always agree.
# Test: A quantitative high throughput screen for small molecules that induce DNA re-replication in MCF 10a normal breast cells. Also: nearly all actives have a fitted effect of over 50% in size. As to activity, positive = re-replication: % of control where 0% means no effect.
# Details: MCF 10A DNA re-replication, Hoechst nuclear intensity, 48 h; series mostly up to 46.1 µM; activity, positive = re-replication: at the top concentration
# Potency is read from the fitted curve at half-maximal effect.
SMILES,"activity, positive = re-replication",Potency
COc1cc(NS(=O)(=O)c2ccc(N=Cc3c(C)[nH]n(-c4ccccc4)c3=O)cc2)nc(OC)n1,4.18% (inactive),
O=C(Nc1ccccc1N1CCCC1)c1ccc2ccccc2c1,-0.122% (inactive),
Cc1c(CC(=O)NCCCCCC(=O)O)c(=O)oc2cc3occ(-c4ccccc4)c3cc12,5.09% (inactive),
COCCCn1c(-c2cccs2)nc2nc3ccccc3nc21,,18.4 µM (active)
O=c1cc(-c2ccccc2)[nH]c2cc(F)ccc12,,1.3 µM (active)
O=C(c1ccccc1)c1ccc(OCC(O)CN2CCCC2)cc1 (stereo not given),0.887% (inactive),
Cc1cc(C)nc(N/N=C/c2ccc([N+](=O)[O-])o2)n1,-1.22% (inactive),
CSc1ncccc1C(=O)NC1CCCCCC1,1.92% (inactive),
Oc1c(Cl)cc(Cl)c(Cl)c1Cc1c(O)c(Cl)cc(Cl)c1Cl,,inactive and 920 nM (active)
Cc1ccc(NS(=O)(=O)c2ccc(C)c(NC(=O)COc3ccc4ccccc4c3)c2)c(C)c1,-31.4% (inactive),
CCC(C(=O)NC1CCCCC1)N(C(=O)c1snc(C(N)=O)c1N)c1ccc(OC)cc1OC (stereo not given),-0.467% (inactive),
CCOc1ccc(-c2cc(C(=O)N/N=C/c3ccc(O)cc3)c3ccccc3n2)cc1,,2.06 µM (active)
O=C(OCC(=O)N1CCCCCC1)c1cnc(Cl)c(Cl)c1,7.44% (inactive),
Cc1cc(C)c(S(=O)(=O)c2ccccc2)c(OC(=O)c2c(F)cccc2Cl)n1,,16.4 µM (active)
COC(=O)[C@]1(Cc2ccccc2)N[C@H](CN(C)S(=O)(=O)c2ccc(F)cc2)[C@@H]2C(=O)N(Cc3ccccc3)C(=O)[C@@H]21,4.15% (inactive),
CC(OC(=O)c1cc2ccccc2[nH]1)C(=O)N(C)c1ccccc1 (stereo not given),9.46% (inactive),
S=c1[nH]c(-c2cccs2)cn1-c1ccccc1,-13.1% (inactive),
CN(C)C(=O)CCc1ccc2c3c([nH]c2c1)[C@]1(CCc2ccccc2)[C@@H](C(=O)N2CCCCC2)C[C@H](CC(=O)NCCC2=CCCCC2)C(=O)N1CC3,9.25% (inactive),
COc1ccc2c(c1OC)C(=O)OC2Nc1nc(-c2ccccc2)cs1 (stereo not given),,4.61 µM (active)
O=C(/C=C/c1ccccc1)N/C(=C/c1ccccc1)C(=O)Nc1ccccc1O,0.812% (inactive),
CCC(C)C1(C2CCCC2)NC(=O)NC1=O (stereo not given),-0.499% (inactive),
Cc1ccc(NC(=O)C/C(N)=N/O)cc1Cl,3.94% (inactive),

SMILES,"activity, positive = re-replication",Potency
N#Cc1c(/N=C/N2CCCC2)oc(-c2ccccc2)c1-c1ccccc1,,9.2 µM (active)
O=C(NNC(=O)c1ccc(Cl)nc1)c1ccc(Br)cc1,-31.3% (inactive),
CC(C)c1cc(N=O)cc(C(C)C)c1O,7.92% (inactive),
Cc1c(C)n(Cc2ccc(Cl)cc2)c2ccc(C(=O)NCCCN3CCOCC3)cc12,,23.1 µM (active)
Cc1ccccc1C1CC(c2cccs2)=NN1S(C)(=O)=O (stereo not given),-23.5% (inactive),
COc1ccccc1C(CNC(=O)c1ccc(C)c(S(=O)(=O)N2CCCCC2)c1)N(C)C (stereo not given),-2.66% (inactive),
CCOC(=O)CCCN1CC(O)=C(c2nc3ccccc3s2)C1=N,-4.68% (inactive),
O=C(COC(=O)c1c(Cl)cccc1Cl)Nc1cccc(S(=O)(=O)NC2=NCCCCC2)c1,3.95% (inactive),
c1ccc(-c2c[nH]c(-c3ccccc3)c2)cc1,18.5% (inactive),
Cc1csc(NC(=S)Nc2cccc(Cl)c2)n1,,20.6 µM (active)
COCCN(C(=O)C(C)N1C(=O)c2ccccc2C1=O)c1c(N)n(CC(C)C)c(=O)[nH]c1=O (stereo not given),-2.72% (inactive),
CC(Sc1nnc(C2CC2)n1C1CC1)C(=O)Nc1ccc(C(N)=O)cc1 (stereo not given),-7.91% (inactive),
CC(C)Oc1ccc(CCC(=O)NNC(=S)NCc2ccccc2)cc1,0.118% (inactive),
Fc1ccccc1-c1cc2cc3c(cc2cn1)OCO3,20.3% (inactive),
CCOc1ncccc1C(=O)Nc1ccc2c(c1)OCCO2,-0.515% (inactive),
COc1ccccc1NC(=O)COC(=O)CNC(=O)C1CCCCC1,2.67% (inactive),
O=C(Cn1nnc(-c2ccccc2)n1)NC(=O)NC1CCCC1,1.62% (inactive),
CCCN(CC(=O)Nc1ccccc1C)C(=O)c1cc(=O)[nH]c2ccccc12,10.5% (inactive),
Cc1ccc(S(=O)(=O)N2[C@@H](c3ccccc3F)C(C(=O)O)=CC[C@H]2c2ccc(Cl)cc2)cc1,,7.31 µM (active)
O=C(CN1CCc2ccccc2C1)Nc1cccc(S(=O)(=O)N2CCOCC2)c1,0.481% (inactive),
CN(C(=O)CSc1nnc(-c2ccc3c(c2)OCO3)o1)C1CCS(=O)(=O)C1 (stereo not given),-9.07% (inactive),
O=C(COC(=O)c1ccncc1)Nc1ccc2c(c1)OCO2,-1.83% (inactive),

SMILES,"activity, positive = re-replication",Potency
Cc1cc(NC(=O)CSc2ncc(C(F)(F)F)cc2Cl)no1,-3.51% (inactive),
CC(=O)Nc1ccc(SC[C@H](Cc2ccccc2)N2CC[C@@H](C)CCC2=O)cc1,1.91% (inactive),
O=C(C1CC(=O)N(C2CCCC2)C1)N1CCN(c2cccc(C(F)(F)F)c2)CC1 (stereo not given),0.122% (inactive),
CC1CCCN(CC(O)COc2ccc3c(c2)OCO3)C1 (stereo not given),12.3% (inactive),
NC(=O)C1CCN(C(=O)c2ccc(F)c(S(=O)(=O)N3CCOCC3)c2)CC1,-3.07% (inactive),
O=C(Nc1ccncc1)c1cc(-c2ccccn2)nc2ccc(Br)cc12,-3.49% (inactive),
CSCCC(NC(=O)COc1ccccc1)C(=O)N(C)CC(=O)Nc1ccc(C)cc1 (stereo not given),1.63% (inactive),
Cn1c(CO)cnc1SCc1ccccc1,4.65% (inactive),
Fc1ccc(N2N=C(c3cccs3)CC2c2ccco2)c(F)c1 (stereo not given),,7.31 µM (active)
COc1ccc(CCc2nc(-c3cccs3)no2)cc1,20.4% (inactive),
COc1ccc(Nc2cc(C)nc(-n3nc(C)cc3C)n2)cc1,,2.06 µM (active)
C#CCOCCOCCOCCNc1nc(N2CCN(C(=O)Cn3cc(CCO)nn3)CC2)nc(N2CCN(C(=O)[C@H](CCCCN)n3cc(CCCC)nn3)CC2)n1,26.4% (inactive),
CC(=O)c1ccc(OCCCC(=O)Nc2ccc(C)c(S(=O)(=O)N3CCOCC3)c2)cc1,6.11% (inactive),
Cc1ccc(S(=O)(=O)NC2CCCCCC2)cc1,9.3% (inactive),
O=C(NCCN1CCOCC1)c1ccc(/C=C2\Sc3ccccc3N(Cc3ccc(F)cc3)C2=O)cc1,,18.4 µM (active)
O=C1CCC/C=C/C[C@@H](CC(=O)N(CCO)Cc2ccccc2)C(=O)NC[C@H](c2ccccc2)O1,-4.51% (inactive),
COc1ccc(NC(C)=O)cc1NC(=O)CN1CCN(c2ccccn2)CC1,-3.72% (inactive),
Cc1cccn2c(=O)c3cc(C#N)c(=O)n(CCCN4CCOCC4)c3nc12,,18.4 µM (active)
Cc1cc(NC(=O)CSc2nc3ccccc3n2CC(C)C)no1,-1.34% (inactive),
COCc1cc(C)nc2sc(C(=O)NC3CCCCC3)c(N)c12,27.3% (inactive),
CCc1ccc(CN(C)C(C)C(=O)Nc2ccc(S(=O)(=O)N3CCCC3)cc2)cc1 (stereo not given),19.4% (inactive),
